Values joined by “and” are separate entries in the source; they are usually repeats but may differ in a detail not shown here. Identical values can stand only once. Counter-ions that a name gives are not always drawn.

For the test, the system named is Neuro-2a. Briefly: neurite formation score, plate-normalized to DMSO control mean 5.04 (score (0-8 scale)); higher = more or longer neurites. Particulars: 0.1 µM. The protocol:
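Neuro-2a mouse neuroblastoma cells in PLL-coated 96-well plates were pre-treated for 1 h in DMEM(+) with each kinase inhibitor at 0.1 µM, then switched to serum-free DMEM(-) with inhibitor to induce neurite outgrowth and fixed about 2-3 h later. Three blinded observers scored neurite formation from 0 (no neurites) to 8 (long neurites on almost all cells).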
`Cc1ccc(C(=O)Nc2ccc(CN3CCN(C)CC3)c(C(F)(F)F)c2)cc1C#Cc1cnc2[nH]ncc2c1` displayed a neurite formation score of 2.58. The compound `COCCOc1ccc2c(c1)ncn2-c1ccc2cccc(N3CCC(N)CC3)c2n1` registered a neurite formation score of 5.08. In the case of `Cc1nc(NC(=O)N2CCC[C@H]2C(N)=O)sc1-c1csc(C(C)(C)C)n1`, the neurite formation score was 5.21. Take `Cn1cc(-c2ccc3c(c2)CCN3C(=O)Cc2cccc(C(F)(F)F)c2)c2c(N)ncnc21`: the neurite formation score is 5.25. Then `FC(F)(F)c1ccc(/C=C/c2nc(COc3ccc(CCCCn4ccnn4)cc3)co2)cc1` [Mubritinib (TAK 165)], with 4.76; and `O=C(NCc1cccc(O)c1)Nc1nc(-c2ccncc2)cs1`, with 5.25; and `CSc1cccc(Nc2ncc3cc(-c4c(Cl)cccc4Cl)c(=O)n(C)c3n2)c1`, with 3.92. The compound `O=C1NCCc2[nH]c(-c3ccncc3)cc21` registered a neurite formation score of 5.92. For `CCS(=O)(=O)N1CC(CC#N)(n2cc(-c3ncnc4[nH]ccc34)cn2)C1` the value was 4.58. On to `O=C(c1ccc(F)c(F)c1Nc1ccc(I)cc1F)N1CC(O)([C@@H]2CCCCN2)C1` [Cobimetinib], for which the neurite formation score was determined as 4.71. Regarding `O=C(/C=C/c1ccc2ccccc2n1)c1ccncc1`, the neurite formation score is 3.08.

`Cn1cnc2c(F)c(Nc3ccc(Br)cc3Cl)c(C(=O)NOCCO)cc21` [AZD6244 (Selumetinib)] yielded a neurite formation score of 5.54. Compound `O=c1oc2c(O)c(O)cc3c(=O)oc4c(O)c(O)cc1c4c23` [Ellagic acid] yielded a neurite formation score of 4.42. With `Nc1ncnc2c1c(-c1cnc3[nH]ccc3c1)nn2C1CCCC1`, the neurite formation score worked out at 4.42. The compound `COc1cc2ncnc(Nc3ccc(F)c(Cl)c3)c2cc1NC(=O)/C=C/CN1CCCCC1` gave a neurite formation score of 4.88.

Turning to `NC(=O)c1ccc2nc(-c3ccc(Oc4ccc(Cl)cc4)cc3)[nH]c2c1`, the neurite formation score stood at 5.25. Then `Cc1ccc2nc(NCCN)c3ncc(C)n3c2c1`, with 4.09 and 3.42; and `CNC(=O)c1cc(Oc2ccc(NC(=O)Nc3ccc(Cl)c(C(F)(F)F)c3)c(F)c2)ccn1` [Regorafenib monohydrate], with 5.25; and `C#Cc1cccc(Nc2ncnc3cc(OCCOC)c(OCCOC)cc23)c1` [Erlotinib Hydrochloride], with 5.21. The compound `COc1cc2nccc(Oc3ccc(NC(=O)C4(C(=O)Nc5ccc(F)cc5)CC4)cc3)c2cc1OC` yielded a neurite formation score of 4.38. For `O=c1cc(-c2ccccc2)oc2c(O)c(O)ccc12` [7,8-Dihydroxyflavone] the value was 5.08. The compound `CN(C)C1CCN(C(=O)c2ccc(NC(=O)Nc3ccc(-c4nc(N5CCOCC5)nc(N5CCOCC5)n4)cc3)cc2)CC1` yielded a neurite formation score of 3.09. The compound `Nc1ncnc2c1c(-c1cccc(OCc3ccccc3)c1)cn2C1CC(CN2CCC2)C1` (stereo not given) came in with a neurite formation score of 4.71. In the case of `CCc1cnn2c(NCc3ccc[n+]([O-])c3)cc(N3CCCC[C@H]3CCO)nc12`, the neurite formation score was 3.42. For `O=C(Nc1ccc(OC(F)(F)F)cc1)c1sccc1NCc1ccnc2ccccc12` the value was 3.38; for `C=CC(=O)Nc1ccc2ncnc(Nc3cccc(Br)c3)c2c1`, 3.71; for `Nc1cccc(S(=O)(=O)N2CCCN(S(=O)(=O)c3ccc4c(c3)OCCO4)CC2)c1`, 4.09. `O=c1cc(N2CCOCC2)oc2c1ccc1ccccc12` registered a neurite formation score of 4.42.

Turning to `COc1ccc(-c2cnc3c(-c4cccc5ncccc45)cnn3c2)cc1`, the neurite formation score is 2.08.

For the compound `O=C1NC(=NCc2cccs2)S/C1=C\c1ccc2ncccc2c1`, the neurite formation score was 4.25.

`CCN(CC)CCNC(=O)c1c(C)[nH]c(/C=C2\C(=O)Nc3ccc(F)cc32)c1C` [Sunitinib malate] returned a neurite formation score of 5.21. As for `CNC(=O)c1cccc(-c2ccc3c(N4CCOC[C@@H]4C)nc(N4CCOC[C@@H]4C)nc3n2)c1`, the neurite formation score was 4.58. For `COc1cc2ncnc(Nc3ccc(O)cc3)c2cc1OC` the value was 4.25; for `COc1cc2nccc(Oc3ccc(NC(=O)Nc4ccc(F)cc4F)c(F)c3)c2cc1OC`, 4.38; for `COc1cc2ncnc(Oc3cccc(NC(=O)Nc4cc(C(C)(C)C(F)(F)F)on4)c3)c2cc1OC`, 4.71. `CN1CCN(Cc2ccc(-c3cnc4[nH]cc(-c5ccc6[nH]ccc6c5)c4c3)cc2)CC1` came in with a neurite formation score of 4.42. Take `Cc1cc(NC(=O)c2cccc(NC(=O)/C=C/CN(C)C)c2)ccc1Nc1nccc(-c2cccnc2)n1`: the neurite formation score is 4.58.

`C[C@@H](Oc1cc(-c2cnn(C3CCNCC3)c2)cnc1N)c1c(Cl)ccc(F)c1Cl` [(R)-Crizotinib] showed a neurite formation score of 4.71.

`Cc1cc(N2CCOCC2)cc2[nH]c(-c3c(NC[C@@H](O)c4cccc(Cl)c4)cc[nH]c3=O)nc12` displayed a neurite formation score of 4.71.

`C[C@@H]1COCCN1c1cc(C2(S(C)(=O)=O)CC2)nc(-c2cccc3[nH]ccc23)n1` had a neurite formation score of 4.71.

(Values after the supplement of paper PMC8047044.)
